Experimental findings from ChEMBL document CHEMBL1961873, “Compounds: GSK PKIS; Assays: Nanosyn kinase panel” (2012) are described below.

Several values for one entry are separate records, joined by “and”; a condition that tells them apart may be missing. Identical values can stand only once.

In the first experiment the target is Ribosomal protein S6 kinase alpha-1 (Homo sapiens) (UniProt Q15418). The note with it: at 0.1 µM.
Chain of Ribosomal protein S6 kinase alpha-1 (Homo sapiens) (Q15418 whole entry): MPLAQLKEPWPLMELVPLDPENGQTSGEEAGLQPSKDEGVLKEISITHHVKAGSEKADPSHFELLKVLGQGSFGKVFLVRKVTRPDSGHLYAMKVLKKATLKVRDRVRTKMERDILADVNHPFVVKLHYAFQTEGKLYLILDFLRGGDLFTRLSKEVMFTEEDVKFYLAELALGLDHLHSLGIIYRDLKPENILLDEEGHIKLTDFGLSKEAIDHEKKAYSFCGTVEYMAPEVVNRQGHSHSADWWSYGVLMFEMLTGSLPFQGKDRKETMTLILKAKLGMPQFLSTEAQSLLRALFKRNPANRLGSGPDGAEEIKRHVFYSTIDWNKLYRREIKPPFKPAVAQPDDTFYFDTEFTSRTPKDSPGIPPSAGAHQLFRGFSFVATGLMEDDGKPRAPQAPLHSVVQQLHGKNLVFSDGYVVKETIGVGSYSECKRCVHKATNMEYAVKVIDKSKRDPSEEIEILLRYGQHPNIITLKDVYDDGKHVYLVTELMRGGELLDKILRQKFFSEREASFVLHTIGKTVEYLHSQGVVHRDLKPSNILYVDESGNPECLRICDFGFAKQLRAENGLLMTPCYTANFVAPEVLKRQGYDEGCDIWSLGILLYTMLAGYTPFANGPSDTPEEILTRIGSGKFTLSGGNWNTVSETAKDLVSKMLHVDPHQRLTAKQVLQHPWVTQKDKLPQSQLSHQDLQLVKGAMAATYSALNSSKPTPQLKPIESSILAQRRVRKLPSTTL
For the molecule `c1cnn2ncc(-c3ccnc(NCCCN4CCOCC4)n3)c2c1`, the inhibition was 1.74%.

On to `FC(F)(F)CNc1nccc(-c2cnn3ncccc23)n1`, for which the inhibition is -0.21%.

As to `CCS(=O)(=O)c1ccc(OC)c(Nc2ncc(-c3cccc(F)c3)o2)c1`, the inhibition was found to be 2.84%.

With `COc1ccc(Nc2ncc(-c3ccccc3)o2)cc1OC`, the inhibition was 0.28%.

As to `Cc1nnc(-c2cccc(-c3ccc(C(=O)NCC4CC4)cc3)c2)o1`, the inhibition was 2.8%.

As to `COc1cc(N2CCN(C(C)C)CC2)ccc1Nc1nc(Nc2cccc3ncccc23)c2cc[nH]c2n1`, the inhibition amounted to 0.19%.

Consider `Cn1c(-c2nonc2N)nc2cnccc21`, for which the inhibition is 9.65%.

For `CC1=C(C(=O)Nc2ccc3[nH]nc(C)c3c2)C(c2ccc(C(F)(F)F)cc2)CC(=O)N1` (configuration not stated), the inhibition stood at 2.72%.

`CN1CCC(n2cnc(-c3ccc(F)cc3)c2-c2ccnc(NCCO)n2)CC1`: the inhibition is 1.81%.

For `COc1cc(Nc2ncc(-c3ccccc3)o2)cc(OC)c1`, the inhibition worked out at 1.54%.

In the case of `CC1=C(C(=O)Nc2ccc3[nH]ncc3c2)C(c2ccc(F)cc2)N=C(c2ccc(C(F)(F)F)nc2)N1` (configuration not stated), the inhibition is 0.61%.

Consider `Cc1ccc(-c2cc3c(NC(=O)C4CC4)ncnc3o2)cc1`, for which the inhibition is 2.52%.

As for `O=C1Nc2ccccc2/C1=C1\CCc2cc(O)ccc21`, the inhibition was 5.76%.

Take `CN(C)CCNC(=O)Nc1ccc(N(C)c2ccnc(Nc3ccc(CS(C)(=O)=O)cc3)n2)cc1`: the inhibition was 2.03%.

Turning to `CS(=O)(=O)CCNCc1ccoc1-c1ccc2ncnc(Nc3ccc(OCc4ccccc4)cc3)c2c1`, the inhibition was found to be 0.19%.

On to `CS(=O)(=O)Nc1ccc(-c2ccc3c(NC(=O)C4CC4)n[nH]c3c2)cc1`, for which the inhibition was 1.25%.

`O=C(Nc1n[nH]c2nnc(-c3cccnc3)cc12)C1CC1`: the inhibition stood at 0.83%.

Turning to `CC1(C)CC(n2cnc(-c3ccc(F)cc3)c2-c2ccnc(N)n2)CC(C)(C)N1`, the inhibition turned out to be 1.07%.

As for `CNC(=O)c1ncccc1Nc1nc(Nc2cc3c(cc2OC)CCCN3C(=O)CN(C)C)nc2[nH]ccc12`, the inhibition came out at 5.58%.

For the molecule `COc1cccc(-n2ncc3c(N/N=C/c4ccc(C(=O)NCCN(C)C)cc4)ncnc32)c1`, the inhibition turned out to be 1.48%.

For `Cc1c2ccc(N(C)c3ccnc(Nc4cccc(S(N)(=O)=O)c4)n3)cc2nn1C`, the inhibition came to 2%.

With `OCCCNc1nccc(-c2c(-c3ccc(F)cc3)nn3cc(C(F)(F)F)ccc23)n1`, the inhibition was 1.23%.

As for `COc1cccc(Nc2nccc(-c3cnn4ncccc34)n2)c1`, the inhibition was found to be 0.64%.

As for `O=C(O[C@H]1CN[C@H](C#Cc2cc3ncnc(Nc4ccc(OCc5cccc(F)c5)c(Cl)c4)c3s2)C1)N1CCOCC1`, the inhibition came to 1.45%.

`NS(=O)(=O)c1ccc(N/N=C2\C(=O)Nc3ccc(C(=O)NCc4ccncc4)cc32)cc1`: the inhibition is 1.77%.

As for `CS(=O)(=O)CCNCc1ccc(-c2ccc3ncnc(Nc4ccc(OCc5ccccc5)cc4)c3c2)o1`, the inhibition came to 2.15%.

`CCOc1ccc2c(-c3ccnc(Nc4cc(OC)cc(C(F)(F)F)c4)n3)cnn2n1`: the inhibition is -0.43%.

On to `Nc1nonc1-c1nc2cnccc2n1C1CC1`, for which the inhibition is 66.3% and 63.6%.

As to `CCN1CCC(C(=O)Nc2n[nH]c3nnc(-c4cccc(F)c4F)cc23)CC1`, the inhibition amounted to 0.15%.

Consider `CS(=O)(=O)CCNCc1ccc(-c2ccc3ncnc(Nc4ccc(OCc5cccc(C(F)(F)F)c5)cc4)c3c2)o1`, for which the inhibition is 0.96%.

In the case of `Nc1nccc(-c2c(-c3ccc(F)cc3)ncn2C2CCNCC2)n1`, the inhibition was -1.25% and 0.52%.

The target is the same in a further experiment. The note with it: at 1 µM.
With `c1cnn2ncc(-c3ccnc(NCCCN4CCOCC4)n3)c2c1`, the inhibition is 4.45%.

As for `FC(F)(F)CNc1nccc(-c2cnn3ncccc23)n1`, the inhibition was found to be 1.24%.

For the molecule `CCS(=O)(=O)c1ccc(OC)c(Nc2ncc(-c3cccc(F)c3)o2)c1`, the inhibition was determined as 6.08%.

Consider `COc1ccc(Nc2ncc(-c3ccccc3)o2)cc1OC`, for which the inhibition stood at 2.18%.

In the case of `Cc1nnc(-c2cccc(-c3ccc(C(=O)NCC4CC4)cc3)c2)o1`, the inhibition was determined as 4.92%.

For `COc1cc(N2CCN(C(C)C)CC2)ccc1Nc1nc(Nc2cccc3ncccc23)c2cc[nH]c2n1`, the inhibition turned out to be 3.05%.

On to `Cn1c(-c2nonc2N)nc2cnccc21`, for which the inhibition was determined as 44.8%.

Regarding `CC1=C(C(=O)Nc2ccc3[nH]nc(C)c3c2)C(c2ccc(C(F)(F)F)cc2)CC(=O)N1` (configuration not stated), the inhibition worked out at 11.3%.

Regarding `CN1CCC(n2cnc(-c3ccc(F)cc3)c2-c2ccnc(NCCO)n2)CC1`, the inhibition turned out to be 6.04%.

Regarding `COc1cc(Nc2ncc(-c3ccccc3)o2)cc(OC)c1`, the inhibition is 1.99%.

As to `CC1=C(C(=O)Nc2ccc3[nH]ncc3c2)C(c2ccc(F)cc2)N=C(c2ccc(C(F)(F)F)nc2)N1` (configuration not stated), the inhibition is 4.49%.

As for `Cc1ccc(-c2cc3c(NC(=O)C4CC4)ncnc3o2)cc1`, the inhibition was 4.28%.

`O=C1Nc2ccccc2/C1=C1\CCc2cc(O)ccc21`: the inhibition is 28.4%.

With `CN(C)CCNC(=O)Nc1ccc(N(C)c2ccnc(Nc3ccc(CS(C)(=O)=O)cc3)n2)cc1`, the inhibition worked out at 2.41%.

For the molecule `CS(=O)(=O)CCNCc1ccoc1-c1ccc2ncnc(Nc3ccc(OCc4ccccc4)cc3)c2c1`, the inhibition is -0.1%.

With `CS(=O)(=O)Nc1ccc(-c2ccc3c(NC(=O)C4CC4)n[nH]c3c2)cc1`, the inhibition came to 1.36%.

Regarding `O=C(Nc1n[nH]c2nnc(-c3cccnc3)cc12)C1CC1`, the inhibition turned out to be 0.39%.

On to `CC1(C)CC(n2cnc(-c3ccc(F)cc3)c2-c2ccnc(N)n2)CC(C)(C)N1`, for which the inhibition is 1.93%.

Consider `CNC(=O)c1ncccc1Nc1nc(Nc2cc3c(cc2OC)CCCN3C(=O)CN(C)C)nc2[nH]ccc12`, for which the inhibition stood at 25.8%.

For the molecule `COc1cccc(-n2ncc3c(N/N=C/c4ccc(C(=O)NCCN(C)C)cc4)ncnc32)c1`, the inhibition was determined as 6.32%.

Consider `Cc1c2ccc(N(C)c3ccnc(Nc4cccc(S(N)(=O)=O)c4)n3)cc2nn1C`, for which the inhibition came out at 3.33%.

For `OCCCNc1nccc(-c2c(-c3ccc(F)cc3)nn3cc(C(F)(F)F)ccc23)n1`, the inhibition came to 2.41%.

Turning to `COc1cccc(Nc2nccc(-c3cnn4ncccc34)n2)c1`, the inhibition turned out to be 4.33%.

On to `O=C(O[C@H]1CN[C@H](C#Cc2cc3ncnc(Nc4ccc(OCc5cccc(F)c5)c(Cl)c4)c3s2)C1)N1CCOCC1`, for which the inhibition was 6.91%.

With `NS(=O)(=O)c1ccc(N/N=C2\C(=O)Nc3ccc(C(=O)NCc4ccncc4)cc32)cc1`, the inhibition came to 7.98%.

Take `CS(=O)(=O)CCNCc1ccc(-c2ccc3ncnc(Nc4ccc(OCc5ccccc5)cc4)c3c2)o1`: the inhibition stood at 3.81%.

For `CCOc1ccc2c(-c3ccnc(Nc4cc(OC)cc(C(F)(F)F)c4)n3)cnn2n1`, the inhibition was -1.47%.

On to `Nc1nonc1-c1nc2cnccc2n1C1CC1`, for which the inhibition was 84.2% and 79.4%.

Regarding `CCN1CCC(C(=O)Nc2n[nH]c3nnc(-c4cccc(F)c4F)cc23)CC1`, the inhibition is 0.28%.

In the case of `CS(=O)(=O)CCNCc1ccc(-c2ccc3ncnc(Nc4ccc(OCc5cccc(C(F)(F)F)c5)cc4)c3c2)o1`, the inhibition is 2.45%.

Regarding `Nc1nccc(-c2c(-c3ccc(F)cc3)ncn2C2CCNCC2)n1`, the inhibition is 1.83% and 2.8%.
